In PubChem BioAssay (EPA / NIEHS):
Results filed as inconclusive are left out. The source made the active and inactive calls. The calls were made as follows: active = hit-call score of the fitted dose curve at least 0.9, where 1 is the maximum; inconclusive = response in the unintended direction; inactive = score below 0.9.

What follows are molecules tested against human Retinoic Acid Receptor beta (RARb), RARB (gene 5915) (UniProt P10826) (assay: ATG_RARb_TRANS: Attagene TRANS-FACTORIAL HepG2 Assay for human Retinoic Acid Receptor beta (AID 2283004)).
human Retinoic Acid Receptor beta (RARb), RARB (gene 5915), sequence (P10826 whole entry, looked up, the tested form may be a part): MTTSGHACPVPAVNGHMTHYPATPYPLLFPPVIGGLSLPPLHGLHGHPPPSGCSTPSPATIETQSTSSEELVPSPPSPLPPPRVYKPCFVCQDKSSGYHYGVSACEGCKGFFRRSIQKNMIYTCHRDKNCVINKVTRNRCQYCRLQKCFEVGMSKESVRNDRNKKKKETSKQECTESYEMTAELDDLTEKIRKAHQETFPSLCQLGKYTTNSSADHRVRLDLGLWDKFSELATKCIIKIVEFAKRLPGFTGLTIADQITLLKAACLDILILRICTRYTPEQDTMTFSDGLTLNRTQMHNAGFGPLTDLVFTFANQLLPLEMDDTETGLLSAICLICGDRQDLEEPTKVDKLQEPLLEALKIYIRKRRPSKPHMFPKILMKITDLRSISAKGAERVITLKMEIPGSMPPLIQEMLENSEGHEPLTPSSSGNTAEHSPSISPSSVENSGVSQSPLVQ
Procedure, shortened: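 Readout is reporter mRNA induction: RNA reverse-transcribed, PCR-amplified, FAM-labelled, HpaI-cut and resolved by capillary electrophoresis. Transiently transfected HepG2 cells carrying exogenous NR–Gal4 chimeras were dosed for 24 h; activity fitted upward relative to DMSO.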

Structure (SMILES)	outcome
O=C(O)c1cc(I)cc(I)c1I	inactive
COCCl	inactive
C[CH2][Hg][S]c1ccccc1C(=O)O	inactive
C[C@H]1C(=O)O[C@@H]2CCN3CC=C(COC(=O)[C@](C)(O)[C@]1(C)O)[C@H]23	inactive
Clc1cc(C(Cl)(Cl)Cl)cnc1Cl	inactive
N#Cc1ccncc1	inactive
OC[P+](CO)(CO)CO	inactive
OC(Cc1ccccc1Cl)(Cn1cncn1)C1(Cl)CC1 (stereo not given)	inactive
CN(C)c1ccc(N=O)cc1	inactive
O=C1c2ccccc2C(=O)C1C(=O)C(c1ccccc1)c1ccc(Cl)cc1 (stereo not given)	inactive
COc1ccc([N+](=O)[O-])cc1O	inactive

These molecules were tested against Retinoic acid receptor alpha (Homo sapiens) (UniProt P10276) (assay: ATG_RARa_TRANS: Attagene TRANS-FACTORIAL HepG2 Assay for human Retinoic Acid Receptor alpha (RARa) (AID 2283005);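 as to AC50: potency for increased reporter signal meaning RARa activation over DMSO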).
Retinoic acid receptor alpha (Homo sapiens), sequence (P10276 whole entry, looked up, the tested form may be a part): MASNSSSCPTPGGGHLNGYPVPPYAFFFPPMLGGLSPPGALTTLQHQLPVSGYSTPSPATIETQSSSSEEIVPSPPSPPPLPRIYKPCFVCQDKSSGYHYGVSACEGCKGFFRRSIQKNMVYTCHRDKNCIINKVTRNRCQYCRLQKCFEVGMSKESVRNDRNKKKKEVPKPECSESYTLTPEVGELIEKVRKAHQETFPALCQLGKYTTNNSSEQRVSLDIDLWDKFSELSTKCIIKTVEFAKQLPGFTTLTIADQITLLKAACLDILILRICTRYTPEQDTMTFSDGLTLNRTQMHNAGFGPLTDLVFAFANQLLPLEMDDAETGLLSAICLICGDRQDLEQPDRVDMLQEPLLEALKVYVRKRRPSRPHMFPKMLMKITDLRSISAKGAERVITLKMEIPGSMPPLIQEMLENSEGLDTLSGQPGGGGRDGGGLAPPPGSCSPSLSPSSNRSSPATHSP
Procedure, shortened: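 HepG2 transiently transfected with multiplex GAL4-UAS reporter units including a human RARa–GAL4 chimera; 24 h compound exposure. Reporter mRNA quantified by RT-PCR, 6-FAM labeling and capillary electrophoresis; gain of signal versus DMSO.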

Structure (SMILES)	outcome	AC50
C=CCCl	inactive	–
N#CCC#N	inactive	–
Brc1ccc(Br)cc1	inactive	–
C[CH2][Hg][S]c1ccccc1C(=O)O	inactive	–
CCOP(=O)(OCC)SCCSCC	inactive	–
N#Cc1ccccc1Cl	inactive	–
CCCCOC(C)=O	inactive	–
N#Cc1ccncc1	inactive	–
OC(Cc1ccccc1Cl)(Cn1cncn1)C1(Cl)CC1 (stereo not given)	inactive	–
CN(C)c1ccc(N=O)cc1	inactive	–
O=S1(=O)OC(c2cc(Br)c(O)c(Br)c2)(c2cc(Br)c(O)c(Br)c2)c2ccccc21	inactive	–
Brc1c(Br)c(Br)c(Oc2c(Br)c(Br)c(Br)c(Br)c2Br)c(Br)c1Br	inactive	–
O=C1c2ccccc2C(=O)C1C(=O)C(c1ccccc1)c1ccc(Cl)cc1 (stereo not given)	–	26.1 µM (active)
O=C(Nc1ccc(Br)cc1)c1cc(Br)cc(Br)c1O	inactive	–
